Compounds with a hit are over-represented: about 3% of the library has one in this group of screens.
KKLEB tox: reduces viability of KKLEB cystic fibrosis airway cells. 0.36% of 360,000 active. KKLEB CF airway cells viability, ATPlite luminescence, overnight; active compounds read low; cells stimulated with P. aeruginosa culture filtrate. activity change (cytotoxicity), % at 5 µM;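 active = corrected activity change at or below -50% at 5 µM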
TRPM1 prom inh: reduces MITF-dependent TRPM1 promoter luciferase signal; inhibition, % at 12.5 µM; SK-MEL-5 TRPM1 promoter luciferase, 24 h; AID 488899; 0.83% of 330,000 active;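 active = mean inhibition across replicates of 60% or more, whatever share of single replicates reaches that level; inconclusive = some that reach 60%, reason not given; inactive = mean inhibition across replicates below 60%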
HIF-2a inh: HIF-2a inhibition; 786-0 RCC cells HIF-2a reporter, luciferase luminescence, overnight; inhibition, % at 18.8 µM; 0.72% of 360,000 active; AID 624352;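 active = inhibition of the luminescence signal of 40% or more relative to plate controls, in a single-dose primary screen at 18.75 µM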
EBV LMP1 NFkB: inhibitors of Epstein-Barr LMP1-induced NF-kappaB reporter; LMP1-induced NF-kappaB luciferase reporter cells, luminescence; inhibition, % at 12.5 µM; 0.69% of 350,000 active; in the data active = inhibition above about 41%; inconclusive = no clear call, values can overlap the other calls;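 note: 0% = neutral control wells and 100% = reference inhibitor control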
Peg3 promoter: inhibitors of Peg3 promoter | AID 588405 | inhibition, % at 20 µM | HeLa PEG-Prom luciferase reporter, luminescence, overnight | 1.7% of 360,000 active;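 active = inhibition of at least 50% at 20 µM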
CF NFkB inh: cystic fibrosis NF-kB activation inhibition | KKLEB NF-kB-GFP reporter, PAF-induced, GFP fluorescence overnight | inhibition, % at 5 µM | 0.86% of 360,000 active;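 active = at least 50% inhibition at 5 µM, scaled per plate between neutral and stimulator controls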;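 note: PAF is a Pseudomonas aeruginosa culture filtrate used as stimulus; plate controls were PAF-stimulated DMSO wells for no effect and unstimulated DMSO wells for full effect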
Mdm2 MdmX conf: Mdm2/MdmX (human) interaction inhibition, confirmed; shares compounds with HIF-2a inh; SaOS-2 split-luciferase Mdm2/MdmX complementation, luminescence; inhibition, % at 8 µM; 99% of 740 active; AID 504601;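 active = mean inhibition of the luminescence signal across two replicates at or above 26 percent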
Target sequence (O15151 whole entry, looked up): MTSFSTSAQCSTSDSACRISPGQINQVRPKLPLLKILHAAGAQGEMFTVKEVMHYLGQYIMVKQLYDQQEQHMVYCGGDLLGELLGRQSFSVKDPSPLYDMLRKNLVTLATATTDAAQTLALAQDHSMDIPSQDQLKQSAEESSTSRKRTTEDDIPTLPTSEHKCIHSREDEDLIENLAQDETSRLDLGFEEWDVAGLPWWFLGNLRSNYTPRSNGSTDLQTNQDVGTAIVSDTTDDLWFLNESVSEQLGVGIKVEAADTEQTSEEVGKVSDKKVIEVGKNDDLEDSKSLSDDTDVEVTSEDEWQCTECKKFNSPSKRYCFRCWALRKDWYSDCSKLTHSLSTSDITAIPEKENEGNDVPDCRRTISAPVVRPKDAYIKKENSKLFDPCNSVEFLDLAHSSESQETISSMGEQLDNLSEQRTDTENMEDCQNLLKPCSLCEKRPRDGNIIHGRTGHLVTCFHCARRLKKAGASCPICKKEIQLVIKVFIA
Target sequence (Q00987 whole entry, looked up): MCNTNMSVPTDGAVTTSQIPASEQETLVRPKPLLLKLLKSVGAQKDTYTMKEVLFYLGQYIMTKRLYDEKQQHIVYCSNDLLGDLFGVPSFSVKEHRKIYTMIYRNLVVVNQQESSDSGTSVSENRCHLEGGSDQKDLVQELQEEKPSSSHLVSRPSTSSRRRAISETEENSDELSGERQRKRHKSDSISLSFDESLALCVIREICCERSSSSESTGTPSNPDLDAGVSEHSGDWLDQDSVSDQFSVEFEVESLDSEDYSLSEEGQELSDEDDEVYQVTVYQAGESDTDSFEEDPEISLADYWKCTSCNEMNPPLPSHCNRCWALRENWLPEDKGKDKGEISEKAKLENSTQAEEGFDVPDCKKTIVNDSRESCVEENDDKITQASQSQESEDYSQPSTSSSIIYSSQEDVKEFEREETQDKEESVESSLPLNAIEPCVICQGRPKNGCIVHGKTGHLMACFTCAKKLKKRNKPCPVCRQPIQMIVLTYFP
HIF-2a inh conf: HIF-2a inhibition, single concentration confirmation; shares compounds with HIF-2a inh; 786-0 RCC cells, HIF-2a luciferase reporter luminescence, overnight; inhibition, % at 18.8 µM; 56% of 1,800 active; AID 651580;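 active = mean inhibition across four replicates of at least 40 percent at the single tested concentration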
HIF-1a counter: counter-screen for HIF-2a inhibitors: HIF-1a inhibition in MiaPaCa-2 cells. AID 651589. inhibition, % at 18.8 µM. MiaPaCa-2 HIF-1a luciferase reporter, desferoxamine, overnight. 72% of 1,800 active. shares compounds with HIF-2a inh;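 active = mean inhibition of the reporter signal across four replicates at the single tested dose of 50% or more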
* = called active by the depositor.

Screening O=C1C=CC(O)(c2cc(=O)c3c(O)cc(O)cc3o2)C=C1 returned KKLEB tox -52.3*, TRPM1 prom inh 80.5*, HIF-2a inh 94.1*, EBV LMP1 NFkB -65.4, Peg3 promoter 84.3*, CF NFkB inh 75.4*, HIF-2a inh conf 91.6* and HIF-1a counter 103.1*.
Cc1ccc2nc(COC(=O)c3cccnc3Cl)cc(=O)n2c1 was read as KKLEB tox -20.2, HIF-2a inh 0.0, EBV LMP1 NFkB -24.1, Peg3 promoter -33.2 and CF NFkB inh 1.5.
Screening CC(C)C[C@@H](CN1CCC[C@H]1CN1C(=O)C(=O)NC[C@@H]1Cc1ccc(O)cc1)N1C[C@H](Cc2ccc(O)cc2)N(CCc2ccccc2)C(=O)C1=O returned HIF-2a inh -0.3.
Screening COc1ccc(C(=O)N2CCN(c3ncnc4c(-c5ccccc5)nsc34)CC2)cc1 returned KKLEB tox 8.4, TRPM1 prom inh 8.3, HIF-2a inh -7.6, EBV LMP1 NFkB 9.8, Peg3 promoter -18.3 and CF NFkB inh -7.0.
Cc1ccc(S(=O)(=O)/N=C(\Sc2ccccc2)c2ccccc2)cc1 was read as KKLEB tox 2.6, TRPM1 prom inh 44.6, HIF-2a inh 43.3*, EBV LMP1 NFkB 5.0, Peg3 promoter 56.0*, CF NFkB inh 0.6, HIF-2a inh conf 55.8* and HIF-1a counter 48.9.
`CCN1C/C(=C/c2ccc(OC)c(O)c2)C(=O)/C(=C/c2ccc(OC)c(O)c2)C1` gave KKLEB tox -24.4, TRPM1 prom inh 21.0, HIF-2a inh 4.9, EBV LMP1 NFkB 0.0, Peg3 promoter -7.2, CF NFkB inh -31.2 and Mdm2 MdmX conf 53.0*.
For COc1ccc(-c2cnc3c(NC=O)cc(-c4cccc(NS(C)(=O)=O)c4)cn23)cc1OC the results were KKLEB tox -62.5*, HIF-2a inh 51.5*, Peg3 promoter 69.4*, CF NFkB inh 92.6*, HIF-2a inh conf 78.7* and HIF-1a counter -9.2.
Cc1cccc(CS(=O)(=O)c2ncc(Cl)c(C(=O)Nc3c(C)cccc3C)n2)c1 was read as KKLEB tox -65.6*, TRPM1 prom inh 19.0, HIF-2a inh 46.6*, EBV LMP1 NFkB 11.1, Peg3 promoter 102.9*, CF NFkB inh 97.6*, Mdm2 MdmX conf 103.0*, HIF-2a inh conf 68.1* and HIF-1a counter 90.1*.
For C[C@H](CO)N1C[C@H](C)[C@@H](CN(C)S(=O)(=O)c2ccc(-n3cccn3)cc2)OCc2cn(nn2)CCCC1=O the results were KKLEB tox 8.6, HIF-2a inh 5.0, EBV LMP1 NFkB 11.8, Peg3 promoter -22.6 and CF NFkB inh -27.4.
For O=C(NC1CCN(Cc2ccccc2)CC1)c1ccc2c(c1)[nH]c(=O)n2Cc1ccc(F)cc1 the results were KKLEB tox -6.7, TRPM1 prom inh 22.2, HIF-2a inh 48.3*, EBV LMP1 NFkB 18.7, Peg3 promoter 18.1, CF NFkB inh -0.3, HIF-2a inh conf 17.5 and HIF-1a counter 24.0.
COC(=O)[C@@]1(Cc2ccccc2)[C@H]2C(=O)N(Cc3ccccc3)C(=O)[C@H]2[C@H]2CN=C(SCc3ccc(Cl)cc3)N21 was read as KKLEB tox -9.4, TRPM1 prom inh 4.5, HIF-2a inh 16.8, EBV LMP1 NFkB inconclusive, Peg3 promoter -0.4, CF NFkB inh 8.7 and Mdm2 MdmX conf 103.0*.
Screening COc1ccccc1/C=C1\SC(=O)N(CCC(=O)NNC(=O)c2ccccc2Cl)C1=O returned KKLEB tox -2.9, TRPM1 prom inh -26.7, HIF-2a inh -19.0, EBV LMP1 NFkB -13.2, Peg3 promoter -88.5 and CF NFkB inh 0.0.
Screening O=C1Nc2cc(C(=O)NCCCN3CCCC3)ccc2S/C1=C/c1ccccc1F returned KKLEB tox 4.7, TRPM1 prom inh 35.8, HIF-2a inh -12.6, EBV LMP1 NFkB -12.1, Peg3 promoter 13.1 and CF NFkB inh -4.3.
Cc1ccc(C(=O)N/C(=C\c2ccc(-c3ccc(Br)cc3)o2)C(=O)NCCCN(C)C)cc1 was read as KKLEB tox -19.3, TRPM1 prom inh 107.3*, HIF-2a inh 33.2, EBV LMP1 NFkB 2.2, Peg3 promoter 109.0*, CF NFkB inh 14.8 and Mdm2 MdmX conf 103.2*.
For CC(=O)N/N=C\c1cccc(OC/C=C/c2ccccc2)c1 the results were KKLEB tox -5.4, TRPM1 prom inh -12.9, HIF-2a inh 47.5*, EBV LMP1 NFkB -15.9, Peg3 promoter -70.7, CF NFkB inh 3.1, HIF-2a inh conf 56.0* and HIF-1a counter -30.5.
Screening O=C(Nc1cc2ccccc2oc1=O)c1ccccc1 returned KKLEB tox -7.9, TRPM1 prom inh 63.2*, HIF-2a inh 40.0*, EBV LMP1 NFkB 54.9*, Peg3 promoter 53.5*, CF NFkB inh -28.0, HIF-2a inh conf 68.3* and HIF-1a counter 62.7*.
Screening O=[N+]([O-])c1c(Nc2ccccc2O)cc(N2CCOCC2)c2nonc12 returned KKLEB tox -13.8, TRPM1 prom inh -4.9, HIF-2a inh 50.8*, EBV LMP1 NFkB 2.3, Peg3 promoter 23.8, CF NFkB inh -4.9, HIF-2a inh conf 22.5 and HIF-1a counter 71.6*.
CCSc1nc(-c2ccccc2)c2cc(Cl)ccc2n1 was read as KKLEB tox 4.9, TRPM1 prom inh -1.4, HIF-2a inh 15.6, EBV LMP1 NFkB -0.9, Peg3 promoter 14.0 and CF NFkB inh 18.5.
CCC(C(=O)Nc1c(C)cccc1C)n1c(-c2ccc(=O)[nH]c2)nc2ccccc21 (configuration not stated) was read as HIF-2a inh -20.3.
`COc1ccc(OCCNC(=O)c2ccc3nc(C)c(N(C)Cc4ccc(NC(C)=O)cc4)n3c2)cc1` gave KKLEB tox 8.7, HIF-2a inh 2.7, Peg3 promoter 11.3 and CF NFkB inh -22.5.
For O=C(C[C@H]1C[C@@H]2c3cc(NC(=O)Nc4ccccc4)ccc3O[C@@H]2[C@@H](CO)O1)NCC1CC1 the results were KKLEB tox -3.2, HIF-2a inh 1.1, EBV LMP1 NFkB 12.5, Peg3 promoter -7.2 and CF NFkB inh 25.3.
For Cc1ccc(-c2csc3ncnc(Sc4nnc(CN5CCCCCC5=O)o4)c23)cc1 the results were KKLEB tox 9.0, TRPM1 prom inh 85.0*, HIF-2a inh 94.3*, EBV LMP1 NFkB 42.4*, Peg3 promoter 106.2*, CF NFkB inh 93.3*, HIF-2a inh conf 99.5* and HIF-1a counter 103.5*.
`Cc1ccc(S(=O)(=O)N2CC3(O)CN(C(=O)OC(C)C)N(C(=O)OC(C)C)CC3(OC(=O)Nc3cccs3)C2)cc1` (configuration not stated) gave KKLEB tox 2.3, HIF-2a inh 2.6, EBV LMP1 NFkB -4.1, Peg3 promoter 9.9 and CF NFkB inh 10.8.

Bioassay records: PubChem BioAssay, several laboratories
